This note sets out measurements from PubChem BioAssay.

Calls of active or inactive are those of the source.

The test system of experiment [1] is PRMT1 (protein arginine N-methyltransferase 1). Kind of experiment: PRMT1 binders on small-molecule microarrays, primary screen, biochemical, small-molecule microarray, 635 nm fluorescence (AID 1088).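 Further: binding of Prmt1 protein to compounds spotted on small-molecule microarray slides.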 To be noted: small-molecule microarray binding, higher = more signal.
Experiment [2] in a line: yeast growth modulation, basal conditions, primary screen, YJM789 clinical isolate, OD600, 24 h (AID 1089).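 Further: growth of clinical yeast isolate S. cerevisiae YJM 789 seeded 1000 cells per well; test concentration not given here.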 The conditions noted are these: S. cerevisiae YJM789 growth, higher = more signal, called active from +8 up or from −8 down.
Experiment [3] is described as follows: fission yeast growth modulation, primary screen, strain 972, OD600, 24 h, no modulator (AID 1090).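 Further: basal condition with compound alone and no growth modifier present; test concentration not given here.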 To be noted: S. pombe 972 growth, higher = more signal, called active from +8 up or from −8 down.
The nature of experiment [4]: S. cerevisiae growth modulation with rapamycin, primary screen, strain BY4716, OD600, 96 h (AID 1091). Further: test concentration not given here. To be noted: higher = more signal, called active from +8 up or from −8 down.
Experiment [5] has as its target Torsin-1A-interacting protein 2 (Homo sapiens) (UniProt Q8NFQ8). As to the kind of experiment: LULL1 binders on small-molecule microarray, primary screen, cell lysate, human LULL1 lysate, 635/667 nm fluorescence (AID 1092).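 Further: probe is lysate of COS7 cells overexpressing human LULL1; score merges per-feature 667 nm fluorescence with signal-to-noise.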 To be noted: hLULL1 lysate binding, 635 nm fluorescence, higher = more signal.
The nature of experiment [6]: E. coli growth modulation, two-sided OD650, primary screen, E. coli filamentation project, strain DRC41, 24 h (AID 1093).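 Further: MC1000 strain lacking acrAB efflux and sulA so SOS filamentation is blocked; test concentration not given here.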 The conditions noted are these: OD650, 24 h, higher = more signal, called active from +8 up or from −8 down.
Experiment [7] is described as follows: small-molecule microarray binders of probe aLefty2, primary screen, biochemical, biotinylated probe, 635/667 nm fluorescence (AID 1094).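 Further: score merges spot fluorescence near 667 nm with spot signal-to-noise ratio.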 To be noted: higher = more signal.
Experiment [8] relates to Noggin (protein binding on small-molecule microarray). As to the kind of experiment: Noggin binders on small-molecule microarray, primary screen, biochemical, 635/667 nm fluorescence (AID 1095).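 Further: score merges 667 nm feature fluorescence with signal to noise over triplicate slides.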 The conditions noted are these: 635 nm fluorescence, higher = more signal.
Experiment [9] addresses Neurogenic locus notch homolog protein 3 (Homo sapiens) (UniProt Q9UM47). Kind of experiment: NOTCH3 binders on small-molecule microarray, primary screen, biochemical, 635/667 nm fluorescence (AID 1096). To be noted: NOTCH3 binding, 635 nm fluorescence, higher = more signal.
The nature of experiment [10]: small-molecule microarray binders of probe aEGFR, primary screen, biochemical, biotinylated probe, 635/667 nm fluorescence (AID 1097).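 Further: probe is a biotinylated anti-EGFR antibody binding compounds printed on slides; score combines fluorescence near 667 nm and signal to noise of each spot.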 To be noted: higher = more signal.

Sequence of Torsin-1A-interacting protein 2 (Homo sapiens) (Q8NFQ8 whole entry, looked up): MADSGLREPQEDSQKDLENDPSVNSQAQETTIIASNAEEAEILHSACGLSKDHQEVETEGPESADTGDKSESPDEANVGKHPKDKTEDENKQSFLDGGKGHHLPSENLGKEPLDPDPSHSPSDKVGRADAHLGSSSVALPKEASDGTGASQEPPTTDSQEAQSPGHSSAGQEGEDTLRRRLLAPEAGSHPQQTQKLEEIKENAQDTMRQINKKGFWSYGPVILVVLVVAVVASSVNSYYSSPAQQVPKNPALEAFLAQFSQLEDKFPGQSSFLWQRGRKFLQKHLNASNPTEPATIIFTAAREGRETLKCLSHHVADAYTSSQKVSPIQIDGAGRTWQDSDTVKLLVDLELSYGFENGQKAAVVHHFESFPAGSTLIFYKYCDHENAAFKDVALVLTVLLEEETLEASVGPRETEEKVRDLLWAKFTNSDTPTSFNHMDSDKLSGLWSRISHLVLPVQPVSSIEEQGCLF
Sequence of Neurogenic locus notch homolog protein 3 (Homo sapiens) (Q9UM47 whole entry, looked up): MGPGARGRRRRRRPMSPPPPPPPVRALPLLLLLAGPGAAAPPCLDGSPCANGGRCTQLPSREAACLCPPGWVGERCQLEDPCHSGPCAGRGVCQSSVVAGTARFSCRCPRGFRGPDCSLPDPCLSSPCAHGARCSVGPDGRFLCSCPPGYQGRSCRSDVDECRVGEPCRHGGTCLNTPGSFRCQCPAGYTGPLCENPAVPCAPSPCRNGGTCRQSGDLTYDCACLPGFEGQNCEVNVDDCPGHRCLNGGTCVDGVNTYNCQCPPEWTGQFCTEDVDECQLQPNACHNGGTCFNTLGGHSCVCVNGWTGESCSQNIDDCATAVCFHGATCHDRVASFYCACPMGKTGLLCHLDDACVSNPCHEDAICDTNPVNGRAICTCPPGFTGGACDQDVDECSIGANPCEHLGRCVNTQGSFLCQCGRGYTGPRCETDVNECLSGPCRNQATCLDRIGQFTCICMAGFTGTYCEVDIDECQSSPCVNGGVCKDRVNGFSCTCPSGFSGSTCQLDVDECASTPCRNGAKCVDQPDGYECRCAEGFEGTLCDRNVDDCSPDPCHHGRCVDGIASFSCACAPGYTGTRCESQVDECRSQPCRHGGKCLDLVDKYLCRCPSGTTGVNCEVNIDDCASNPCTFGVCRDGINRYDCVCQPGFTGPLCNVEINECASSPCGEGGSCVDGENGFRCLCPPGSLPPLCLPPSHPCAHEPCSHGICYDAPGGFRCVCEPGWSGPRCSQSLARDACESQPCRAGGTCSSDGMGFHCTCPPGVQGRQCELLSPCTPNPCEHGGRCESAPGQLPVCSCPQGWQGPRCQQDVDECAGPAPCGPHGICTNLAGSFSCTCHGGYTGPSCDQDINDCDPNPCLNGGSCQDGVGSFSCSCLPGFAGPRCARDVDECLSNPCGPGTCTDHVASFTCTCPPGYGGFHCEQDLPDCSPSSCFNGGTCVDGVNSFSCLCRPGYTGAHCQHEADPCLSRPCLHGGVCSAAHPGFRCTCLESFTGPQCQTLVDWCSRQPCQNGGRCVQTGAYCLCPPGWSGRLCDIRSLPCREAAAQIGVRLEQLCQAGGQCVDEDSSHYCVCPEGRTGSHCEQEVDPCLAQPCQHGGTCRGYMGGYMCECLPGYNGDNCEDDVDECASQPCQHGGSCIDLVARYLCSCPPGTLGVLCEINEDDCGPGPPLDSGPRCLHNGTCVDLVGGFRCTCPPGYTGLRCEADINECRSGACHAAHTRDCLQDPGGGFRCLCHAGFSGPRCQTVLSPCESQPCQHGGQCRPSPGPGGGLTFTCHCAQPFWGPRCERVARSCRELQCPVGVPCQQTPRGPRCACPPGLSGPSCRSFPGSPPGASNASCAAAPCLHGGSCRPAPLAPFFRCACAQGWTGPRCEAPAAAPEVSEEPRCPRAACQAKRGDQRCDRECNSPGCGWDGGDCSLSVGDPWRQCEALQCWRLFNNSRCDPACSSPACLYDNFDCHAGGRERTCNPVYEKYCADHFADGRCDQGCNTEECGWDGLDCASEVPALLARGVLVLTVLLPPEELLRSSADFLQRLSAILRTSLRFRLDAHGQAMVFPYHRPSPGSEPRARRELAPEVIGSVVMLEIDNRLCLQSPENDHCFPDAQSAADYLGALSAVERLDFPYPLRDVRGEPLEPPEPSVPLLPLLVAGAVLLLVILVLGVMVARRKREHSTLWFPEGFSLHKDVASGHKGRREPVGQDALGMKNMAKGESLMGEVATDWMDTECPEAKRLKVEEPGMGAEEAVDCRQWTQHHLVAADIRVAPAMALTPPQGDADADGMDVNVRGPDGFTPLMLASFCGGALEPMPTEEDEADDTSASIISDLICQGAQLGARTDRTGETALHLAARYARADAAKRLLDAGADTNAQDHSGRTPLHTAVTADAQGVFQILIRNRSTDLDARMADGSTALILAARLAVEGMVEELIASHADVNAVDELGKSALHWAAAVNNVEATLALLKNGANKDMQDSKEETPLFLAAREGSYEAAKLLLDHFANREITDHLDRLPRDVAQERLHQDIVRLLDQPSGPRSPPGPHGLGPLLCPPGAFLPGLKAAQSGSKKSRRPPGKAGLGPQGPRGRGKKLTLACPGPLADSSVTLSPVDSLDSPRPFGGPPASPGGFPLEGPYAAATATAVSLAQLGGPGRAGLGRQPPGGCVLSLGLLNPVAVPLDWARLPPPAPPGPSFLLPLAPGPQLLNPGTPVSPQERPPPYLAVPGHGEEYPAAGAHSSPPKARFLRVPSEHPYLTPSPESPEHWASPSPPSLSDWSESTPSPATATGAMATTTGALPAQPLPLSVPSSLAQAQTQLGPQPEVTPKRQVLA

In the case of `CO[C@H]1O[C@H](CO)[C@@H](OC(=O)Nc2ccc(Br)cc2)[C@H](OC(=O)c2cc3ccccc3[nH]2)[C@H]1OC(=O)c1cc2ccccc2[nH]1`, the composite z-score in experiment [1] worked out at 1.39; in experiment [5] it was 2.48; in experiment [7] it was 0.0166; in experiment [8] it was 0.514; in [9], 0.944; in [10] it was 0.0686. The z-score in [2] was -1.96 (inactive); in [3], -1.59 (inactive); in experiment [4], -0.654 (inactive); in [6], 2.05 (inactive).

`O=C(NCc1ccccc1)[C@@H]1c2ccccc2C(=O)N(CC23CC4CC(CC(C4)C2)C3)[C@H]1c1ccc(CO)cc1`: the composite z-score in experiment [1] was 1.55; in experiment [5], 2.9; in experiment [7], -0.225; in experiment [8], 1.72; in experiment [9] it was 1.05; in [10] it was -0.137. The z-score is -0.52 (inactive) in experiment [2], -0.0538 (inactive) in experiment [3], 0.988 (inactive) in [4] and -0.668 (inactive) in experiment [6].

Regarding `O=C1NC(=O)C2C1C=CC(C(O)c1cccc3ccccc13)N2Nc1ccccn1` (stereo not given), the composite z-score in experiment [1] was 0.246; in experiment [5] it was 1.37; in experiment [7], 0.127; in experiment [8], -0.321; in [9] it was -0.198; in experiment [10], -0.0766. The z-score in experiment [2] is 0.143 (inactive); in [3], 1.14 (inactive); in experiment [4], -0.207 (inactive); in experiment [6], 0.213 (inactive).

As to `CCCC#C[Si](O[C@H](CC)c1cn([C@H](CO)Cc2ccccc2)nn1)(C(C)C)C(C)C`, the composite z-score in experiment [1] is 0.869; in experiment [5], 1.48; in experiment [7], 0.0166; in experiment [8] it was 0.681; in [9], 0.584; in experiment [10], -0.0563. Besides, the z-score is -0.843 (inactive) in [2], -10.7 (active) in experiment [3], -2.6 (inactive) in [4] and 0.858 (inactive) in experiment [6].

Turning to `CCOC(=O)[C@H]1CC=C2CC1C(=O)N1CCC[C@@H]1[C@@H]2O[Si](C)(C)C(C)(C)C` (stereo not given in full), the composite z-score in [1] is -0.295; in experiment [5], 0.368; in experiment [7], -0.376; in experiment [8], 0.451; in experiment [9] it was -0.979; in [10], -0.265. For the same molecule, the z-score in experiment [2] is -2.4 (inactive); in experiment [3] it was -21.2 (active); in experiment [4], -1.8 (inactive); in [6], -0.558 (inactive).

Turning to `COC(=O)C(CC#Cc1ccc2c(c1)[C@]1(C(=O)N2)[C@H](C(=O)O)[C@H]2C(=O)O[C@H](c3ccccc3)[C@H](c3ccccc3)N2[C@@H]1c1ccc(O)cc1)C(=O)OC`, the composite z-score in [1] is 0.615; in [5], 2.12; in experiment [7], -0.188; in [8], -0.868; in experiment [9], -0.608; in experiment [10] it was -0.0514. For the same molecule, the z-score is 1.06 (inactive) in experiment [2], 0.819 (inactive) in experiment [3], -0.567 (inactive) in [4] and -0.913 (inactive) in experiment [6].

As to `C=CCOC(=O)[C@H]1[C@@H]2C(=O)O[C@@H](c3ccccc3)[C@@H](c3ccccc3)N2[C@@H](c2ccc(OCCOC(=O)[C@H]3C[C@H]4C(=O)N5CCC[C@H]5C(=O)N4[C@H]3c3ccc(O)cc3)cc2)[C@]12C(=O)Nc1ccc(I)cc12`, the composite z-score worked out at 1.53 in experiment [1]; 3.64 in [5]; 1.46 in [7]; 2 in [8]; 1.05 in experiment [9]; 0.993 in experiment [10]. Also, the z-score was -0.324 (inactive) in [2], -1.65 (inactive) in [3], 0.0891 (inactive) in [4] and 1.07 (inactive) in experiment [6].

With `CCCC[C@H]1OB(O)C[C@H]2C1=C(COc1ccccc1)C[C@H]1C(=O)N(C)C(=O)[C@H]12`, the composite z-score is -0.0361 in experiment [1]; 0.265 in experiment [5]; 0.0784 in experiment [7]; 0.231 in [8]; 0.187 in experiment [9]; -0.0714 in [10]. Also, the z-score was -0.454 (inactive) in experiment [2], -1.03 (inactive) in experiment [3], -0.861 (inactive) in experiment [4] and -0.632 (inactive) in experiment [6].

Regarding `CCCCC(O)C1C=CC2C(=O)N(c3ccccc3)C(=O)C2N1Nc1ccccc1F` (stereo not given), the composite z-score was 1.11 in experiment [1]; 2.99 in experiment [5]; 0.648 in [7]; -0.0787 in [8]; 0.818 in [9]; 0.159 in experiment [10]. Moreover, the z-score in experiment [2] is -0.0377 (inactive); in experiment [3], -0.579 (inactive); in experiment [4] it was 1.03 (inactive); in experiment [6], -0.825 (inactive).

Regarding `C#CCNC(=O)[C@H](Cc1ccccc1)NC(=O)CCC(=O)O`, the composite z-score was -1.17 in [1]; -0.906 in experiment [5]; -0.198 in experiment [7]; -0.88 in experiment [8]; -0.502 in experiment [9]; -0.238 in experiment [10]. Moreover, the z-score is -0.136 (inactive) in experiment [2], 0.396 (inactive) in experiment [3], 0.0017 (inactive) in experiment [4] and -0.361 (inactive) in experiment [6].

Turning to `COCCOC(=O)N1C(=O)[C@@]2(c3cc(C#CC4=CCCCC4)ccc31)[C@H](c1ccc(O)cc1)N1[C@H](c3ccccc3)[C@H](c3ccccc3)OC(=O)[C@H]1[C@@H]2C(N)=O`, the composite z-score in experiment [1] was 1.56; in experiment [5], 1.84; in experiment [7] it was -0.388; in experiment [8], 1.63; in experiment [9], 1.1; in [10], -0.11. Besides, the z-score was 0.893 (inactive) in [2], 0.358 (inactive) in [3], 0.918 (inactive) in experiment [4] and -0.603 (inactive) in experiment [6].

Take `[N-]=[N+]=NCc1ccccc1[C@@H]1OC(c2ccc(OCCCO)cc2)=N[C@]1(Cc1ccccc1N=[N+]=[N-])C(=O)N1CCOCC1`: the composite z-score in [1] was 1.55; in experiment [5] it was 3.25; in experiment [7] it was 0.295; in [8], 1.04; in [9], 1.04; in experiment [10], 0.246. Also, the z-score was -1.29 (inactive) in experiment [2], -1.59 (inactive) in [3], 4.14 (inactive) in experiment [4] and -0.667 (inactive) in experiment [6].

Turning to `NC(=O)[C@@H]1[C@H]2C(=O)O[C@H](c3ccccc3)[C@H](c3ccccc3)N2[C@H](c2ccc(O)cc2)[C@@]12C(=O)Nc1ccc(C#CC3(O)CCCCCC3)cc12`, the composite z-score in experiment [1] was 0.454; in [5], 2.14; in [7] it was -0.072; in [8], -0.6; in experiment [9], -0.395; in experiment [10] it was -0.178. Besides, the z-score is 0.505 (inactive) in experiment [2], -0.133 (inactive) in [3], 0.639 (inactive) in experiment [4] and -0.441 (inactive) in experiment [6].

Regarding `COCC(=C=CC[C@@H](O)c1ccccc1OCCO)C[C@@H](O)c1cc(Cl)cc(Cl)c1O`, the composite z-score in [1] is 1.53; in [5], 2.13; in [7], -0.053; in [8], 1.42; in experiment [9] it was 1.07; in experiment [10] it was -0.0353. The z-score is 0.157 (inactive) in [2], -0.563 (inactive) in experiment [3], 0.0403 (inactive) in experiment [4] and 0.0142 (inactive) in experiment [6].
